# Measurements as given in PubChem BioAssay (Tox21).
# “And” between values parts separate entries of the source, which are not always exact repeats. Equal values may be shown once. Records with an inconclusive call do not appear. A call without a number means that no potency is given here. The source holds several records for some structures; these can differ, active in one and inactive in another. The source made the active and inactive calls. Unless noted, calls follow the shape of the dose curve; as a rule, active = well fitted curve in the direction sought with a large enough effect in the repeat runs; inconclusive = weak or mixed curves; inactive = no such curve, though single readings can be large; an effect the other way counts as inactive or inconclusive.
# Tests used:
# [1] = qHTS assay for small molecule agonists of the p53 signaling pathway - cell viability (AID 651633; calls by dose curve; also: nearly all actives have a fitted effect of over 30% in size; also: potency is read from the fitted curve at half-maximal effect)
# Outline: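 Viability counter-read: CellTiter-Glo luminescence (30 min, room temperature) in the same p53RE-bla plates. These plates had been exposed to compounds for 16 h at 37 C.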
# [2] = qHTS assay for small molecules that induce genotoxicity in human embryonic kidney cells expressing luciferase-tagged ATAD5 - cell viability (AID 651634; calls by dose curve; also: nearly all actives have a fitted effect of over 25% in size; also: potency is read from the fitted curve at half-maximal effect)
# Outline: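 15.5 hr compound or vehicle exposure of HEK293T cells expressing luciferase-tagged ATAD5 at 37C; live-cell protease activity is read by fluorescence after 30 min of CellTiter-Fluor.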
# [3] = qHTS assay to test for compound auto fluorescence at 460 nm (blue) in HEK293 cells (AID 720678)
# Outline: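 Triamterene serves as the blue fluorophore standard. Compound signal at 405/460 nm is read in HEK293 wells (2,000 cells, 10% dialyzed FBS) after overnight treatment at 37C.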
# [4] = qHTS assay to test for compound auto fluorescence at 590 nm (red) in HEK293 cells (AID 720679)
# Outline: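 We plated HEK293 cells in 10% dialyzed FBS medium, let them adhere for 4-5 hr, then added 23 nL compound. Overnight at 37C and 5% CO2 preceded fluorescence measurement at 540/590nm.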
# [5] = qHTS assay to test for compound auto fluorescence at 460 nm (blue) in HEK293 cell free culture (AID 720681)
# Outline: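 Blue fluorescence (Ex 405/Em 460 nm, triamterene-equivalent) was read immediately after pin transfer of compound or DMSO into medium (DMEM, 10% FBS) without cells.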
# [6] = qHTS assay to test for compound auto fluorescence at 535 nm (green) in HEK293 cell free culture (AID 720682)
# Outline: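 DMEM + 10% FBS, cell-free; cpd or DMSO pinned in; Ex485/Em535 read; output as fluorescein-equivalent signal.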
# [7] = qHTS assay to test for compound auto fluorescence at 590 nm (red) in HEK293 cell free culture (AID 720683)
# Outline: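 Red-channel autofluorescence of compounds in culture medium (DMEM, 10% FBS), no cells, measured at 540/590 nm. Rose Bengal sodium is the reference fluorophore for equivalence.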
# [8] = qHTS assay to test for compound auto fluorescence at 590 nm (red) in HepG2 cell free culture (AID 720684)
# Outline: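 Cell-free; medium MEM + 10% FBS; compound or DMSO added by pintool; read Ex 540/Em 590 nm; Rose Bengal sodium as red reference fluorophore.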
# [9] = qHTS assay to test for compound auto fluorescence at 460 nm (blue) in HepG2 cell free culture (AID 720685)
# Outline: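 Cell-free plates of MEM plus 10% FBS received 23 nL compound or DMSO vehicle; blue-channel (405/460 nm) intensity scored against triamterene as reference fluorophore.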
# [10] = qHTS assay to test for compound auto fluorescence at 535 nm (green) in HepG2 cell free culture (AID 720686)
# [11] = qHTS assay to test for compound auto fluorescence at 460 nm (blue) in HepG2 cells (AID 720687)
# Outline: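 Blue-channel autofluorescence (Ex/Em 405/460 nm, triamterene-equivalent) was measured after 1 hr compound exposure at 37 C, 5% CO2. Cells were HepG2, plated overnight at 37 C in MEM plus 10% FBS.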
# [12] = qHTS assay to identify small molecule antagonists of the glucocorticoid receptor (GR) signaling pathway - cell viability counter screen (AID 720693); also: nearly all actives have a fitted effect of over 55% in size; also: potency is read from the fitted curve at half-maximal effect
# [13] = qHTS assay to identify small molecule antagonists of the androgen receptor (AR) signaling pathway - cell viability counter screen (AID 743033; also: nearly all actives have a fitted effect of over 45% in size; also: potency is read from the fitted curve at half-maximal effect)
# [14] = qHTS assay to identify small molecule antagonists of the androgen receptor (AR) signaling pathway using the MDA cell line - cell viability counter screen (AID 743041; also: nearly all actives have a fitted effect of over 45% in size; also: potency is read from the fitted curve at half-maximal effect)
# Outline: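 Viability read by CellTiter-Fluor fluorescence in the same wells as the antagonist screen, added after 15.5 h of a 16 h, 37C exposure. Human breast carcinoma MDA-kb2 AR-luc cells, compounds co-dosed with agonist R1881.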
# Aromatase (Homo sapiens) = Aromatase (Homo sapiens) (UniProt P11511); test: qHTS assay to identify aromatase inhibitors (AID 743083); also: nearly all actives have a fitted effect of over 55% in size; also: potency is read from the fitted curve at half-maximal effect
# Chain of Aromatase (Homo sapiens) (P11511 whole entry, looked up): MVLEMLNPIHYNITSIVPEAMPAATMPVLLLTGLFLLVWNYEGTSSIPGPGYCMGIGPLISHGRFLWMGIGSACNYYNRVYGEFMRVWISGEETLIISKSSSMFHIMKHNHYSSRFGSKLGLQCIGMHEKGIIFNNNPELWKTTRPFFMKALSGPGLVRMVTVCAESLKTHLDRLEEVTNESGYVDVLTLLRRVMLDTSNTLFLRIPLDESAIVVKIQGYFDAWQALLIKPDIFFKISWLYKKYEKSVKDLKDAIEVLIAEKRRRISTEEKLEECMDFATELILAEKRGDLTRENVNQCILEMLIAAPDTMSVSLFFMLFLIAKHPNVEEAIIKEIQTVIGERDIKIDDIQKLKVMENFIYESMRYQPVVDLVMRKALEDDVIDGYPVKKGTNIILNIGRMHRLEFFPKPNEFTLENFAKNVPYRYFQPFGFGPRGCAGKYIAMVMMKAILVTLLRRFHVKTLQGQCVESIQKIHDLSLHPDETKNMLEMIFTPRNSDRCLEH
# [15] = qHTS assay to identify aromatase inhibitors - cell viability counter screen (AID 743084);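 also: cells stimulated with testosterone during compound exposure; nearly all actives have a fitted effect of over 55% in size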; also: potency is read from the fitted curve at half-maximal effect
# [16] = qHTS assay to identify small molecule that activate the aryl hydrocarbon receptor (AhR) signaling pathway - cell viability counter screen (AID 743086); also: nearly all actives have a fitted effect of over 45% in size; also: potency is read from the fitted curve at half-maximal effect
# Outline: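 Cytotoxicity counter screen: CellTiter-Fluor signal (30 min, 37 C) in 4000 HepG2 cells/well carrying the DRE-luciferase reporter, following 24 h compound exposure at 37 C.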
# [17] = qHTS assay to identify small molecule phospholipidosis (PLD) inducers (AID 1259344; active = well fitted curve in the direction sought with a large enough effect; an effect the other way counts as inactive or inconclusive)
# Outline: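 Phospholipid accumulation was scored by imaging: fixed, Hoechst-counterstained HepG2 cells stained with LipidTOX Red after 24 h compound exposure at 37 C. Read-outs were pit count and pit intensity per well or per cell, with amiodarone and DMSO controls.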
# [18] = qHTS assay to test for compound auto fluorescence at 590 nm (red) in HepG2 cells (AID 720674)
# Outline: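 Red autofluorescence (Ex/Em 540/590 nm, Rose Bengal sodium equivalents) was measured in HepG2 cells, 2,000 per well in MEM plus 10% FBS, plated overnight at 37 C. Readings were taken 1 hr after adding 23 nL compound or DMSO, at 37 C and 5% CO2.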
# [19] = qHTS assay to identify small molecule antagonists of the estrogen receptor alpha (ER-alpha) signaling pathway - cell viability counter screen (AID 743074; calls by dose curve;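 also: HEK293 cells carrying ER-alpha-UAS-bla reporter stimulated with 17beta-estradiol; nearly all actives have a fitted effect of over 45% in size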; also: potency is read from the fitted curve at half-maximal effect)
smiles,measurement,setting,value
C[C@@H](N)C(=O)c1ccccc1,Potency,[1],inactive
same,Potency,[2],inactive
same,Potency,[3],inactive
same,outcome,[4],inactive
same,Potency,[5],inactive
same,Potency,[6],inactive
same,outcome,[7],inactive
same,outcome,[8],inactive
same,Potency,[9],inactive
same,Potency,[10],inactive
same,Potency,[11],inactive
same,Potency,[12],inactive
same,Potency,[13],inactive
same,Potency,[14],inactive
same,Potency,Aromatase (Homo sapiens),inactive
same,Potency,[15],inactive
same,Potency,[16],inactive
same,Potency,[17],inactive
CC(N)Cc1ccc2c(c1)OCO2 (stereo not given),Potency,[1],inactive
same,Potency,[2],inactive
same,outcome,[18],inactive
same,Potency,[3],inactive
same,outcome,[4],inactive
same,Potency,[5],inactive
same,Potency,[6],inactive
same,outcome,[7],inactive
same,outcome,[8],inactive
same,Potency,[9],inactive
same,Potency,[10],inactive
same,Potency,[12],inactive
same,Potency,[13],inactive
same,Potency,[14],inactive
same,Potency,[19],inactive
same,Potency,Aromatase (Homo sapiens),inactive
same,Potency,[15],inactive
same,Potency,[16],inactive
same,PLD induction,[17],-3.76% [at 1.53 µM] (inactive)
CC(C)=CCN1CC[C@]2(C)c3cc(O)ccc3C[C@H]1[C@H]2C,Potency,[1],inactive
same,Potency,[2],inactive
same,outcome,[18],inactive
same,Potency,[3],inactive
same,outcome,[4],inactive
same,Potency,[5],inactive
same,Potency,[6],inactive
same,outcome,[7],inactive
same,outcome,[8],inactive
same,Potency,[9],inactive
same,Potency,[10],inactive
same,Potency,[11],inactive
same,Potency,[12],inactive
same,Potency,[13],inactive
same,Potency,[19],inactive
same,Potency,Aromatase (Homo sapiens),inactive
same,Potency,[15],inactive
same,Potency,[16],inactive
same,PLD induction,[17],-0.374% [at 3.15 µM] (inactive)
C[C@]12CC[C@@H]3c4ccc(OC(=O)N(CCCl)CCCl)cc4CC[C@H]3[C@@H]1CC[C@@H]2OP(=O)(O)O,Potency,[1],inactive
same,Potency,[2],inactive
same,outcome,[18],inactive
same,Potency,[3],inactive
same,outcome,[4],inactive
same,Potency,[5],inactive
same,Potency,[6],inactive
same,outcome,[7],inactive
same,outcome,[8],inactive
same,Potency,[9],inactive
same,Potency,[10],inactive
same,Potency,[11],inactive
same,Potency,[12],inactive
same,Potency,[13],inactive
same,Potency,[14],inactive
same,Potency,[19],inactive
same,Potency,Aromatase (Homo sapiens),inactive
same,Potency,[15],inactive
same,Potency,[16],inactive
same,Potency,[17],inactive
CCCCCc1cc(O)c2c(c1)OC(C)(C)c1ccc(C)cc1-2,Potency,[1],11.9 µM (active)
same,Potency,[2],23.7 µM (active)
same,outcome,[18],inactive
same,Potency,[3],inactive
same,outcome,[4],inactive
same,Potency,[5],inactive
same,Potency,[6],inactive
same,outcome,[7],inactive
same,Potency,[9],inactive
same,Potency,[10],inactive
same,Potency,[12],13.4 µM (active)
same,Potency,[13],inactive
same,Potency,[19],23.9 µM (active)
same,Potency,Aromatase (Homo sapiens),13.3 µM (active)
same,Potency,[17],inactive
CC[C@H]1[C@@H]2C[C@H]3[C@@H]4N(C)c5ccccc5[C@]45C[C@@H](C2[C@H]5O)N3[C@@H]1O (stereo not given in full),Potency,[1],inactive
same,Potency,[2],inactive
same,outcome,[18],inactive
same,Potency,[3],inactive
same,outcome,[4],inactive
same,Potency,[5],inactive
same,Potency,[6],inactive
same,outcome,[7],inactive
same,Potency,[9],inactive
same,Potency,[10],inactive
same,Potency,[11],inactive
same,Potency,[12],inactive
same,Potency,[13],inactive
same,Potency,[14],inactive
same,Potency,[19],inactive
same,Potency,Aromatase (Homo sapiens),inactive
same,Potency,[15],inactive
same,Potency,[16],inactive
same,Potency,[17],inactive
Oc1cc[c]([Hg][Cl])cc1,Potency,[1],9.44 µM (active) and 16.8 µM (active)
same,Potency,[2],11.9 µM (active) and 13.3 µM (active)
same,outcome,[18],inactive
same,Potency,[3],inactive
same,outcome,[4],inactive
same,Potency,[5],inactive
same,Potency,[6],inactive
same,outcome,[7],inactive
same,outcome,[8],inactive
same,Potency,[9],inactive
same,Potency,[10],inactive
same,Potency,[12],6.74 µM (active) and 19 µM (active)
same,Potency,[13],7.56 µM (active) and 19 µM (active)
same,Potency,[14],11.9 µM (active) and 13.3 µM (active)
same,Potency,[19],21.3 µM (active) and inactive
same,Potency,Aromatase (Homo sapiens),6.68 µM (active) and 13.3 µM (active)
same,Potency,[15],6.68 µM (active) and 11.9 µM (active)
same,Potency,[16],13.3 µM (active)
same,Potency,[17],inactive
CNC(C)Cc1ccccc1 (stereo not given),Potency,[1],inactive
same,Potency,[2],inactive
same,Potency,[3],inactive
same,outcome,[4],inactive
same,Potency,[5],inactive
same,Potency,[6],inactive
same,outcome,[7],inactive
same,outcome,[8],inactive
same,Potency,[9],inactive
same,Potency,[10],inactive
same,Potency,[11],inactive
same,Potency,[12],inactive
same,Potency,[13],inactive
same,Potency,[14],inactive
same,Potency,[19],inactive
same,Potency,Aromatase (Homo sapiens),inactive
same,Potency,[15],inactive
same,Potency,[16],inactive
same,Potency,[17],inactive
C[C@@H]1[C@@H]2Cc3ccc(O)cc3[C@@]1(C)CCN2CCc1ccccc1,Potency,[1],inactive
same,Potency,[2],inactive
same,outcome,[18],inactive
same,Potency,[3],inactive
same,outcome,[4],inactive
same,Potency,[5],inactive
same,Potency,[6],inactive
same,outcome,[7],inactive
same,outcome,[8],inactive
same,Potency,[9],inactive
same,Potency,[10],inactive
same,Potency,[11],inactive
same,Potency,[12],inactive
same,Potency,[19],inactive
same,Potency,Aromatase (Homo sapiens),inactive
same,Potency,[15],inactive
same,Potency,[17],inactive
COC(=O)[C@H]1[C@@H](OC(=O)c2ccccc2)C[C@@H]2CC[C@H]1N2C,Potency,[1],inactive
same,Potency,[2],inactive
same,outcome,[18],inactive
same,Potency,[3],inactive
same,outcome,[4],inactive
same,Potency,[5],inactive
same,outcome,[7],inactive
same,outcome,[8],inactive
same,Potency,[9],inactive
same,Potency,[10],inactive
same,Potency,[11],inactive
same,Potency,[12],inactive
same,Potency,[13],inactive
same,Potency,[14],inactive
same,Potency,[19],inactive
same,Potency,Aromatase (Homo sapiens),inactive
same,Potency,[15],inactive
same,Potency,[16],inactive
same,Potency,[17],inactive
N#CC(C#N)=Cc1cc(O)c(O)c(O)c1,Potency,[1],inactive
same,Potency,[2],29.8 µM (active)
same,outcome,[18],inactive
same,Potency,[3],inactive
same,outcome,[4],inactive
same,Potency,[5],inactive
same,Potency,[6],inactive
same,outcome,[7],inactive
same,outcome,[8],inactive
same,Potency,[9],inactive
same,Potency,[11],inactive
same,Potency,[12],inactive
same,Potency,[13],inactive
same,Potency,[19],inactive
same,Potency,[15],26.6 µM (active)
same,Potency,[16],13.3 µM (active)
same,Potency,[17],inactive
CC1(C)C(C=C(Cl)Cl)C1C(=O)OCc1cccc(Oc2ccccc2)c1 (stereo not given),Potency,Aromatase (Homo sapiens),inactive
C[C@]12CCC(=O)C[C@@H]1CC[C@@H]1[C@@H]2CC[C@@]2(C)[C@H]1CC[C@]2(C)O,Potency,[2],inactive
same,outcome,[18],inactive
same,Potency,[3],inactive
same,outcome,[4],inactive
same,Potency,[5],inactive
same,Potency,[6],inactive
same,outcome,[7],inactive
same,outcome,[8],inactive
same,Potency,[9],inactive
same,Potency,[10],inactive
same,Potency,[12],inactive
same,Potency,[13],inactive
same,Potency,[14],inactive
same,Potency,[19],inactive
same,Potency,Aromatase (Homo sapiens),inactive
same,Potency,[15],inactive
same,Potency,[16],inactive
same,Potency,[17],inactive
